In PubChem BioAssay (EPA / NIEHS):
Records with an inconclusive call do not appear. The source made the active and inactive calls. Rule for the calls, unless noted: active = hit-call score of the fitted dose curve at least 0.9, where 1 is the maximum; inactive = score below 0.9.

Key:
[1] = target: Myc proto-oncogene protein (Homo sapiens) (UniProt P01106); experiment: ATG_Myc_CIS: Attagene CIS-FACTORIAL HepG2 Assay for human Myelocytomatosis (Myc) Proto-Oncogene Transcription Factor (AID 2282990); details: HepG2, Attagene cis-reporter transcription factor activity; actives raise or lower the signal
Procedure, shortened: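 Multiplexed cis-reporter transcription in HepG2 cells after 24 h chemical treatment. Reporter mRNA measured by RT-PCR and capillary electrophoresis fluorescence; activity fitted bidirectionally against DMSO control.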

[2] = ATG_NRF2_ARE_CIS: Attagene CIS-FACTORIAL HepG2 Assay for human Nuclear Factor Erythroid 2 Related Factor 2 (NFR2) response to Antioxidant Response Elements (ARE) (AID 2282992); details: HepG2 Attagene ARE/NRF2 reporter, transcription factor activity; actives raise or lower the signal
Procedure, shortened: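 Multiplexed reporter mRNA profiling in HepG2 after a 24 h chemical exposure. Curves fitted in both directions relative to DMSO negative control.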

[3] = ATG_Oct_MLP_CIS: Attagene CIS-FACTORIAL HepG2 Assay for human Octamer-Binding Transcription Factor (Oct) (AID 2282993); details: HepG2 Attagene cis-factorial Oct reporter, mRNA; actives raise or lower the signal
Procedure, shortened: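 Readout is reporter transcript level from RT-PCR with fluorescent primer extension and capillary electrophoresis, fitted in both directions against DMSO. Transfected HepG2 reporter units report endogenous factor activity after 24 h dosing.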

[4] = target: Cellular tumor antigen p53 (Homo sapiens) (UniProt P04637); experiment: ATG_p53_CIS: Attagene CIS-FACTORIAL HepG2 Assay for human p53 Transcription Factor (AID 2282994); details: HepG2 p53 cis-element reporter, Attagene mRNA; actives raise or lower the signal
Procedure, shortened: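 Multiplexed reporter mRNA assay in human HepG2 liver cells; cis-regulated units report endogenous factor activity. Values come from bidirectional curve fitting against DMSO negative control after 24 h treatment.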

[5] = target: human Peroxisome Proliferator-activated Receptor alpha (PPARa), PPARA (gene 5465) (UniProt Q07869); experiment: ATG_PPARa_TRANS: Attagene TRANS-FACTORIAL HepG2 Assay for human Peroxisome Proliferator-activated Receptor alpha (PPARa) (AID 2283001; active = hit-call score of the fitted dose curve at least 0.9, where 1 is the maximum)
Procedure, shortened: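 HepG2 cells transiently transfected with multiplexed GAL4-UAS reporter units and chimeric NR-Gal4 constructs were dosed for 24 h. Reporter mRNA was measured by RT-PCR with fluorescent labelling and capillary electrophoresis; gain of signal fitted against DMSO.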

[6] = target: human Peroxisome Proliferator-activated Receptor delta (PPARd), PPARD (gene 5467) (UniProt Q03181); experiment: ATG_PPARd_TRANS: Attagene TRANS-FACTORIAL HepG2 Assay for human Peroxisome Proliferator-activated Receptor delta (PPARd) (AID 2283002; active = hit-call score of the fitted dose curve at least 0.9, where 1 is the maximum)
Procedure, shortened: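 Multiplexed trans-activation format: HepG2 liver cells expressing exogenous NR-Gal4 chimeras and GAL4-UAS reporters were exposed for 24 h. Reporter mRNA was detected by RT-PCR with capillary electrophoresis fluorescence; activity fitted as gain of signal relative to DMSO.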

[7] = target: human Retinoic Acid Receptor beta (RARb), RARB (gene 5915) (UniProt P10826); experiment: ATG_RARb_TRANS: Attagene TRANS-FACTORIAL HepG2 Assay for human Retinoic Acid Receptor beta (AID 2283004; active = hit-call score of the fitted dose curve at least 0.9, where 1 is the maximum)
Procedure, shortened: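 HepG2 cells were transiently transfected with GAL4-UAS reporter units that report activity of exogenous chimeric NR-Gal4 proteins, then exposed to compound for 24 h. Reporter mRNA was quantified by RT-PCR with capillary electrophoresis fluorescence, as gain of signal over DMSO.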

[8] = target: Peroxisome proliferator-activated receptor gamma (Homo sapiens) (UniProt P37231); experiment: ATG_PPARg_TRANS: Attagene TRANS-FACTORIAL HepG2 Assay for human Peroxisome Proliferator-activated Receptor-gamma (PPARg) (AID 2283007; active = hit-call score of the fitted dose curve at least 0.9, where 1 is the maximum)
Procedure, shortened: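 HepG2 cells transiently transfected with multiplexed GAL4-UAS reporter units and exogenous chimeric NR-Gal4 proteins; reporter mRNA quantified after 24 h compound exposure by RT-PCR, fluorescent labelling, HpaI digestion and capillary electrophoresis; gain-of-signal fitted versus DMSO baseline.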

[9] = target: Nuclear receptor subfamily 1 group I member 2 (Homo sapiens) (UniProt O75469); experiment: ATG_PXR_TRANS: Attagene TRANS-FACTORIAL HepG2 Assay for human Pregnane X Receptor (PXR) (AID 2283008; active = hit-call score of the fitted dose curve at least 0.9, where 1 is the maximum)
Procedure, shortened: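 Measures mRNA induction of a GAL4-UAS-driven reporter in human HepG2 cells transiently expressing PXR fused to Gal4, following 24 h treatment. DMSO served as negative control and baseline.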

[10] = target: human Retinoic Acid Receptor gamma (RARg), RARG (gene 5916) (UniProt P13631); experiment: ATG_RARg_TRANS: Attagene TRANS-FACTORIAL HepG2 Assay for human Retinoic Acid Receptor gamma (RARg) (AID 2283009; active = hit-call score of the fitted dose curve at least 0.9, where 1 is the maximum)
Procedure, shortened: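 HepG2, RARg-GAL4 TRANS system, 24 h exposure; reporter mRNA by RT-PCR + CE fluorescence; increase over DMSO.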

[11] = target: Retinoic acid receptor alpha (Homo sapiens) (UniProt P10276); experiment: ATG_RARa_TRANS: Attagene TRANS-FACTORIAL HepG2 Assay for human Retinoic Acid Receptor alpha (RARa) (AID 2283005; active = hit-call score of the fitted dose curve at least 0.9, where 1 is the maximum)
Procedure, shortened: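 HepG2 cells transiently transfected with multiple reporter units expressing chimeric RARα-GAL4 fusion, with GAL4-UAS-driven reporters. After 24 h compound exposure, reporter mRNA induction quantified by RT-PCR and capillary electrophoresis with fluorescent labeling; gain-of-signal fitted relative to DMSO control.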

[12] = target: human RAR-related Orphan Receptor beta (RORb), RORB (gene 6096) (UniProt Q92753); experiment: ATG_RORb_TRANS: Attagene TRANS-FACTORIAL HepG2 Assay for human RAR-related Orphan Receptor beta (RORb) (AID 2283010; active = hit-call score of the fitted dose curve at least 0.9, where 1 is the maximum)
Procedure, shortened: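 In this TRANS-format test, human HepG2 cells express chimeric NR-Gal4 fusion proteins driving GAL4-UAS reporters. After 24 h dosing, reporter transcripts are measured by fluorescent RT-PCR/capillary electrophoresis, with DMSO as negative control.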

[13] = target: human RAR-related Orphan Receptor gamma (RORg), RORC (gene 6097) (UniProt P51449); experiment: ATG_RORg_TRANS: Attagene TRANS-FACTORIAL HepG2 Assay for human RAR-related Orphan Receptor gamma (RORg) (AID 2283011; active = hit-call score of the fitted dose curve at least 0.9, where 1 is the maximum)
Procedure, shortened: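 HepG2 cells transiently transfected with GAL4-UAS reporter units and chimeric RORg-Gal4 construct; after 24 h chemical exposure, reporter mRNA measured by RT-PCR with fluorescent capillary electrophoresis, gain of signal fitted against DMSO.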

[14] = BSK_3C_TissueFactor: BioMAP Diversity Plus: 3C Assay for Tissue Factor Biomarker Activity (AID 2282997); details: BioMAP 3C HUVEC, tissue factor biomarker readout; actives raise or lower the signal
Procedure, shortened: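 HUVEC were treated 24 h, then surface tissue factor measured by ELISA and fitted bidirectionally against DMSO. Parallel SRB total-protein staining assessed overt cytotoxicity at the same time point.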

[15] = BSK_3C_uPAR: BioMAP Diversity Plus: 3C Assay for Urokinase-type plasminogen activator receptor (uPAR) Biomarker Activity (AID 2282998); details: BioMAP 3C HUVEC, uPAR biomarker ELISA; actives raise or lower the signal
Procedure, shortened: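 Cell-surface uPAR on HUVEC (3C system) read by ELISA at 24 h post-treatment, with DMSO as baseline and fitting in both directions. Parallel cultures stained with SRB to flag overt cytotoxicity.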

[16] = BSK_3C_VCAM1: BioMAP Diversity Plus: 3C Assay for Vascular cell adhesion molecule 1 (VCAM1) Biomarker Activity (AID 2282999); details: BioMAP 3C HUVEC, VCAM1 ELISA, cytokine-stimulated; actives raise or lower the signal
Procedure, shortened: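 Human umbilical vein endothelial cells were dosed with compound for 24 h, after which cell-surface VCAM-1 was quantified by ELISA. Bidirectional curve fitting used DMSO as negative control and activity baseline.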

[17] = BSK_4H_Eotaxin3: BioMAP Diversity Plus: 4H Assay for Eotaxin 3 Biomarker Activity (AID 2283000); details: primary human endothelial cells (HUVEC); actives raise or lower the signal;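 note: CCL26 protein level quantified by ELISA in parallel with SRB cytotoxicity check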
Procedure, shortened: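 Eotaxin-3 (CCL26) levels were measured by ELISA in HUVEC primary cultures 24 h post-dosing. Gain or loss of signal was fitted in both directions, with DMSO serving as baseline and negative control.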

[18] = read-out: Intercellular Adhesion Molecule 1 (ICAM1), ICAM1 (gene 3383); experiment: BSK_3C_ICAM1: BioMAP Diversity Plus: 3C Assay for Intercellular Adhesion Molecule 1 (ICAM1) Biomarker Activity (AID 2283003); details: primary human endothelial cells (HUVEC); actives raise or lower the signal
Procedure, shortened: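 Human vascular endothelial primary cells, 3C conditions, 24 h treatment. ICAM-1 by ELISA.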

[19] = BSK_3C_Proliferation: Cell Proliferation Assessment in the BioMAP Diversity Plus: 3C Assay (AID 2283006); details: primary human endothelial cells (HUVEC)
Procedure, shortened: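 Proliferation of human vascular endothelial primary cells after 48 h dosing, quantified as SRB-stained protein at 560 nm relative to DMSO.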

Measured: AC50

Sequence of Cellular tumor antigen p53 (Homo sapiens) (P04637 whole entry, looked up): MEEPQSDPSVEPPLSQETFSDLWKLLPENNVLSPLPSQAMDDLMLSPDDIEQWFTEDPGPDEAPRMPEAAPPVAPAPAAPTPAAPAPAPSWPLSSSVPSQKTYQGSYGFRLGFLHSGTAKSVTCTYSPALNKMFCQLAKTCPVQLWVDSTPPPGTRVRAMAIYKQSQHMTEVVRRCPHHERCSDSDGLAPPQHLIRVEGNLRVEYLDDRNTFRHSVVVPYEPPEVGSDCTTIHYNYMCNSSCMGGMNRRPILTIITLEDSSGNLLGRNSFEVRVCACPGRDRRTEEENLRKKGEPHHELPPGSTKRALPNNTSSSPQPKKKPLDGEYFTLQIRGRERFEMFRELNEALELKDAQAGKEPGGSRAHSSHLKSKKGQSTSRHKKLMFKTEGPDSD
Sequence of Myc proto-oncogene protein (Homo sapiens) (P01106 whole entry, looked up): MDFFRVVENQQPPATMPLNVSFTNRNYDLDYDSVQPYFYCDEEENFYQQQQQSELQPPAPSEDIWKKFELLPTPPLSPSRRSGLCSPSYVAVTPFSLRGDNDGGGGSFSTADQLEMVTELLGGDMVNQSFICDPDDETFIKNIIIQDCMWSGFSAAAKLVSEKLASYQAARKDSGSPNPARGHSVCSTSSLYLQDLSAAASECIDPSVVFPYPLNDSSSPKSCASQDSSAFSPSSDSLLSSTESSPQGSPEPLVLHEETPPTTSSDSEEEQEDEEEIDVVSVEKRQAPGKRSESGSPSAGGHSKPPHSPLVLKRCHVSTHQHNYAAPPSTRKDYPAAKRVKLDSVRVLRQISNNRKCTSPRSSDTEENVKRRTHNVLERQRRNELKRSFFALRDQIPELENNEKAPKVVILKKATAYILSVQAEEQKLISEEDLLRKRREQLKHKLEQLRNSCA
Sequence of human Retinoic Acid Receptor beta (RARb), RARB (gene 5915) (P10826 whole entry, looked up, the tested form may be a part): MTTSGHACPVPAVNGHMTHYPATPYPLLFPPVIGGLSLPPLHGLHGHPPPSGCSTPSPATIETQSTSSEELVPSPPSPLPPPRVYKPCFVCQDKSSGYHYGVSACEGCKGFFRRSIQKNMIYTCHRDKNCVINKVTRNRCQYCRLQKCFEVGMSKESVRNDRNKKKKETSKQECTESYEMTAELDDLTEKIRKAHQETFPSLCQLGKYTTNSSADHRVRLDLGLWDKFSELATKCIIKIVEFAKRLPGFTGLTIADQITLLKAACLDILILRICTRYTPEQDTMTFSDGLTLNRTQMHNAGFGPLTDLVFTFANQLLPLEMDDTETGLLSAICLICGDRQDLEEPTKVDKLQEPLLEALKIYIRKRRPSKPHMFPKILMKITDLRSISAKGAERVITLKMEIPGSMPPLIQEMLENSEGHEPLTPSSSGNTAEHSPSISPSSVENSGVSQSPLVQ
Sequence of human RAR-related Orphan Receptor gamma (RORg), RORC (gene 6097) (P51449 whole entry, looked up, the tested form may be a part): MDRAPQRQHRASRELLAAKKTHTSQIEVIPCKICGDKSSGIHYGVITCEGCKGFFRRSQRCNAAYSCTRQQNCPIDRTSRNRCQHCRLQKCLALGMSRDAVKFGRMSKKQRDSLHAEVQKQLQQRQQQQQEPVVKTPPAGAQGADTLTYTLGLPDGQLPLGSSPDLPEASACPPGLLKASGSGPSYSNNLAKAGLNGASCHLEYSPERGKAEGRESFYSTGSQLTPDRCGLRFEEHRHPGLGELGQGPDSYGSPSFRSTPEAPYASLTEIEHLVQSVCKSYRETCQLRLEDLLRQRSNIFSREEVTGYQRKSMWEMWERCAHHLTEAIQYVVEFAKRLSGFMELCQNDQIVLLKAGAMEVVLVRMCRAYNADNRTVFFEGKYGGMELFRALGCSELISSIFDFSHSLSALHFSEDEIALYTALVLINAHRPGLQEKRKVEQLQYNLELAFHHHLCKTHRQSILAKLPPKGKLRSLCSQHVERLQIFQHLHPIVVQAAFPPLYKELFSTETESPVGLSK
Sequence of human Peroxisome Proliferator-activated Receptor alpha (PPARa), PPARA (gene 5465) (Q07869 whole entry, looked up, the tested form may be a part): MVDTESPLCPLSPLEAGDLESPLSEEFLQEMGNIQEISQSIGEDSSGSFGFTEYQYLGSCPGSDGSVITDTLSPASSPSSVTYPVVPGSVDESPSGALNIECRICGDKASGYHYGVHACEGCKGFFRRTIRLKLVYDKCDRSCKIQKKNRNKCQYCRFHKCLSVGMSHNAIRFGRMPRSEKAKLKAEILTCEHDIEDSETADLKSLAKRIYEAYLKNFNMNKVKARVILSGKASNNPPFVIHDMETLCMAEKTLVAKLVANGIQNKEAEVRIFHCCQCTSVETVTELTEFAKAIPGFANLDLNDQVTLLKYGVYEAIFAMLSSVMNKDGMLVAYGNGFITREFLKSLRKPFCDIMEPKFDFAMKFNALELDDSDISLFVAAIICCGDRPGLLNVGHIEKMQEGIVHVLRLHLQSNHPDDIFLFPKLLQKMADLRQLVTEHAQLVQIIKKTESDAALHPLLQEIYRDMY
Sequence of Retinoic acid receptor alpha (Homo sapiens) (P10276 whole entry, looked up, the tested form may be a part): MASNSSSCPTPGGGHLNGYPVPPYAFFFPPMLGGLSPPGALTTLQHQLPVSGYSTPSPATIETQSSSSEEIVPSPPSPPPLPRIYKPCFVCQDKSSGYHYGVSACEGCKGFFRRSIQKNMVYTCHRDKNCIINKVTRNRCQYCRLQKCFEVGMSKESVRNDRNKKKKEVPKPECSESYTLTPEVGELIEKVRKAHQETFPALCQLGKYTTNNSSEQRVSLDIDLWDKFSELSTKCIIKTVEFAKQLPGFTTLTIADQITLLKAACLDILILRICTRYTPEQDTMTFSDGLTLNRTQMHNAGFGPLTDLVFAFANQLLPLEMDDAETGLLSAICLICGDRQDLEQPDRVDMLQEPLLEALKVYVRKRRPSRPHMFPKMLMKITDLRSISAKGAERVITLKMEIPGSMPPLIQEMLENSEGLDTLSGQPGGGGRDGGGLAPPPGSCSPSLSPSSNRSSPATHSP
Sequence of Nuclear receptor subfamily 1 group I member 2 (Homo sapiens) (O75469 whole entry, looked up, the tested form may be a part): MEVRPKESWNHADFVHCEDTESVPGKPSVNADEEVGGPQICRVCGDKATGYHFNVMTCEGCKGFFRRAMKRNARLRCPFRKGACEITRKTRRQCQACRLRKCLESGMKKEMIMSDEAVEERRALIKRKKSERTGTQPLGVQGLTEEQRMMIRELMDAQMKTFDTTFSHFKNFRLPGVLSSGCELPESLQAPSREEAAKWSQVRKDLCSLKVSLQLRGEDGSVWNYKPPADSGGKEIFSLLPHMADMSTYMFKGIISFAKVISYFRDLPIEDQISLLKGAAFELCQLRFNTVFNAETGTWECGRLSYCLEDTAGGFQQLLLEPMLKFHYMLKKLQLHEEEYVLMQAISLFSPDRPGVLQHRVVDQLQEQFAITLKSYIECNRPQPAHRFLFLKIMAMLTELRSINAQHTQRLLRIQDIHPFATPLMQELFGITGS
Sequence of human Retinoic Acid Receptor gamma (RARg), RARG (gene 5916) (P13631 whole entry, looked up, the tested form may be a part): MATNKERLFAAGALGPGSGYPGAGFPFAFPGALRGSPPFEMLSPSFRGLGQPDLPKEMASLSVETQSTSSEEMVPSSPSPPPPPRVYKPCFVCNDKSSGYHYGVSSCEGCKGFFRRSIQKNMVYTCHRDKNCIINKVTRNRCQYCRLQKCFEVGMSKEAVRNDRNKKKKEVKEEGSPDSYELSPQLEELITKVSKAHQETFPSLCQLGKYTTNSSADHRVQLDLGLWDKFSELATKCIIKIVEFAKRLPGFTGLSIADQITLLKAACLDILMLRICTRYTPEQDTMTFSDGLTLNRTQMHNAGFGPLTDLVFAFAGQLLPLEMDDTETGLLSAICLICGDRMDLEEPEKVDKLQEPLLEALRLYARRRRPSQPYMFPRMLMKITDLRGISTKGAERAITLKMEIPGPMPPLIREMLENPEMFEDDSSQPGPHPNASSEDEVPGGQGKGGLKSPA
Sequence of Peroxisome proliferator-activated receptor gamma (Homo sapiens) (P37231 whole entry, looked up, the tested form may be a part): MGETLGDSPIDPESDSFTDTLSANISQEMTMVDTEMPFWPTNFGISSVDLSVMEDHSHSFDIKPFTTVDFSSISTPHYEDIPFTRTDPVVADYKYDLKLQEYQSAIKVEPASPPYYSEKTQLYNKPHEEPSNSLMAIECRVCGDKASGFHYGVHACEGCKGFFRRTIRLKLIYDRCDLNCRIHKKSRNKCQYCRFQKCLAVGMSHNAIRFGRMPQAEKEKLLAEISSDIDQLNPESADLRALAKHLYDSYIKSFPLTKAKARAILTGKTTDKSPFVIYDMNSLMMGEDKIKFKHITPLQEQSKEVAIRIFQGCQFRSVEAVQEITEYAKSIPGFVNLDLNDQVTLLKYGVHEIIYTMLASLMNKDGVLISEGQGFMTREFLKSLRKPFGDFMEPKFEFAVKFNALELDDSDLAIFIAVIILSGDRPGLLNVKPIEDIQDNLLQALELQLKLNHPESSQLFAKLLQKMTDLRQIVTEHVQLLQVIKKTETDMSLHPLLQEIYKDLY
Sequence of human Peroxisome Proliferator-activated Receptor delta (PPARd), PPARD (gene 5467) (Q03181 whole entry, looked up, the tested form may be a part): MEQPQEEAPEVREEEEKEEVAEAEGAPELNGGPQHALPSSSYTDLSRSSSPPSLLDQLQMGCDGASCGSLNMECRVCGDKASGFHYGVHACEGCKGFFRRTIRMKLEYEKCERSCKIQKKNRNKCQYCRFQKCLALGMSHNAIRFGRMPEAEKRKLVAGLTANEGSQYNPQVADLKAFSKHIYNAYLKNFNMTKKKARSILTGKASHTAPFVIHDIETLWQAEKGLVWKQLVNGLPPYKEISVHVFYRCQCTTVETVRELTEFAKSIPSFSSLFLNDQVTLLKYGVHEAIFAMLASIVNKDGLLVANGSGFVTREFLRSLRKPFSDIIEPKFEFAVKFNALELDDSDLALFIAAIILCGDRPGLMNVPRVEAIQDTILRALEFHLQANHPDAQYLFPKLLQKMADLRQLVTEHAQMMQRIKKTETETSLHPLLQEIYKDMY

O=C1OC(=O)c2c(Cl)c(Cl)c(Cl)c(Cl)c21
inactive: [1] | [2] | [3] | [4] | [5] | [6] | [7]

CCOc1ccc(N=Nc2ccc(C=Cc3ccc(N=Nc4ccc(OCC)cc4)cc3S(=O)(=O)O)c(S(=O)(=O)O)c2)cc1
inactive: [1] | [2] | [3] | [4] | [6] | [7] | [8] | [9] | [10]

CN(C)CCOC(C)(c1ccccc1)c1ccccn1 (stereo not given)
inactive: [1] | [2] | [3] | [4] | [6] | [9] | [10]

CCCC(C)C(O)CC (stereo not given)
inactive: [1] | [2] | [3] | [4] | [5] | [7] | [11] | [8] | [9] | [10]

CCCC[O][Al]([O]CCCC)[O]CCCC
inactive: [1] | [2] | [3] | [4]

OCc1ccc(Cl)cc1Cl
inactive: [1] | [2] | [3] | [4] | [5] | [6] | [11] | [9]

O=C(O)c1ccc(O)cc1
not listed: [14] | [15] | [16] | [17] | [18] | [19]
inactive: all other assays above

CCCC1O[C@@H]2C[C@H]3[C@@H]4CCC5=CC(=O)C=C[C@]5(C)[C@H]4[C@@H](O)C[C@]3(C)[C@]2(C(=O)CO)O1 (stereo not given in full)
inactive: [1] | [3] | [5] | [7] | [8] | [10]
active: [2] 78.9 µM | [4] 37.5 µM | [9] 1.36 µM

CS(=O)(=O)OCCCCOS(C)(=O)=O
not listed: [5] | [7] | [9] | [10] | [12]
inactive: all other assays above

COC(C)(C)CC(C)=O
inactive: [1] | [2] | [3] | [4] | [5] | [6] | [9]

O=c1[nH]c(=O)c2cn[nH]c2[nH]1
inactive: [1] | [2] | [3] | [4] | [6] | [11] | [8] | [12]

Cc1ccc(C)o1
inactive: [1] | [2] | [3] | [4] | [6] | [10]

O=C(CC(=O)c1ccccc1)c1ccccc1
inactive: [4] | [6] | [13]
active: [1] 100 µM | [2] 3.43 µM | [3] 59 µM | [8] 3.74 µM | [9] 28.2 µM
